Bioassay records as filed in PubChem BioAssay.
Compounds with a hit are over-represented: about 8.3% of the library has one in this group of screens.
Giardia killer = Small Molecules that selectively kill Giardia lamblia: qHTS; Giardia lamblia trophozoite viability; activity change, % at 7.66 µM, hits read low; 0.15% of 340,000 active; AID 540267, 2011; in the data active means activity change below about -80%; inconclusive means between about -30% and that limit;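 further: parasites exposed to compound for two days anaerobically before the ATP read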
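Media and compound were dispensed first, then trophozoites at 100 cells/well; plates sat 48 hrs at 37 deg C without oxygen before ATP luminescence reagent was added and read after 15-30 min at room temperature.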
SW480 rerep = A quantitative high throughput screen for small molecules that induce DNA re-replication in SW480 colon adenocarcinoma cells. SW480 DNA re-replication, Hoechst DNA content imaging, 48 h. Potency, µM (doses to about 46.1 µM), most hits filed as activators. 1.8% of 340,000 active. AID 624297, 2012; further: nearly all actives have a fitted effect of over 55% in size
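Compounds, transferred as 23 nL by pin tool, were incubated with cells for 48 hr; DNA content per nucleus was then quantified by Hoechst staining and fluorescence plate imaging.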
RORgamma inh = qHTS for inhibitors of ROR gamma transcriptional activity. Nuclear receptor ROR-gamma (Mus musculus), P51450. Drosophila S2 Gal4-RORgamma UAS-luciferase reporter, 20 h. Potency, µM (top dose mostly 53.6 µM), usual class: inhibitors. 5.4% of 310,000 active. AID 2551, 2010; further: nearly all actives have a fitted effect of over 60% in size
Target sequence (P51450 whole entry, looked up, the tested form may be a part): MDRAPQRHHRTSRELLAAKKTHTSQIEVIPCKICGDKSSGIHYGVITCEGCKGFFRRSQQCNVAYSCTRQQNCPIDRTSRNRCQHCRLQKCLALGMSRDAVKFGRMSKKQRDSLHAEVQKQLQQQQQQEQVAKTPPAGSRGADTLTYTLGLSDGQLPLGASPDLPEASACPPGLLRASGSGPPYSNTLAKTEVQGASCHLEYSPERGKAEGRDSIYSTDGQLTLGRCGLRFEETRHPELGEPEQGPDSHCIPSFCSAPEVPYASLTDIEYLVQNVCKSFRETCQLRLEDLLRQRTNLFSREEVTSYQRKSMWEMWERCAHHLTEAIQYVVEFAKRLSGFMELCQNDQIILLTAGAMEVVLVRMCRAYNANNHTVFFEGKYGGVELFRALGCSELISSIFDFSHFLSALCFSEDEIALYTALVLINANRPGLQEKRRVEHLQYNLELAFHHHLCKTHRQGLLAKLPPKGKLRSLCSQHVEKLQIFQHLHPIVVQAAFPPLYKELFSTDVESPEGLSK
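Using a luciferase readout, inhibitors were identified by reduced reporter activity in Drosophila cells coexpressing a copper-inducible Gal4–ROR gamma fusion and UAS-driven Photinus luciferase, incubated 20 hr after 700 uM copper sulfate.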
MCF10A rerep = A quantitative high throughput screen for small molecules that induce DNA re-replication in MCF 10a normal breast cells. MCF 10A DNA re-replication, Hoechst nuclear intensity, 48 h. Potency, µM (titrated, usually from 46.1 µM), most hits filed as activators. 2.9% of 350,000 active; further: nearly all actives have a fitted effect of over 50% in size
BCR signal inh = qHTS Assay to Find Inhibitors of Chronic Active B-Cell Receptor Signaling. ABC-DLBCL IkBa-CBG/CBR reporter, luminescence ratio, 4 h. AID 493014, 2011. 0.05% of 340,000 active. Potency, µM (top dose mostly 46.1 µM), actives largely listed as inhibitors; active means well fitted inhibition curve with a large enough effect in the signal ratio, with a control signal flat, not every such curve was filed as active; inconclusive means small, poorly fitted or top-dose-only effect, or effect the other way, or a change in a side signal; the % refers to the signal ratio
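Concentration-response series (up to 46 uM) were applied to TMD8 dual-reporter cells for 4 h at 37C with doxycycline. Green/red ratio, after filter-overlap correction, defined %Activity; red signal alone was normalised to basal cells and zero luminescence.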
Gal4-VP16 FLuc = VP16 counterscreen qHTS for inhibitors of ROR gamma transcriptional activity; 3.5% of 310,000 active; Drosophila S2 Gal4-VP16 UAS-luciferase, luminescence, 20 h; Potency, µM (highest dose often 53.6 µM), hits mostly inhibitors;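 further: Gal4-VP16 expression switched on by copper sulfate through the metallothionein promoter; nearly all actives have a fitted effect of over 50% in size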
A number is an active result. Unless noted, the call rests on the fitted dose curve; in most records, active means well fitted curve in the direction sought with a large enough effect; inconclusive means small, poorly fitted or top-dose-only effect, or another doubt; inactive means no such curve, though single readings can be large; an effect the other way counts as inactive or inconclusive.

For CS(=O)(=O)c1ccc(C(=O)OCC(=O)NCc2cccs2)cc1[N+](=O)[O-] the results were Giardia killer inactive, SW480 rerep 9.2µM, MCF10A rerep 4.1µM and BCR signal inh inconclusive.
For COc1cc(Cl)ccc1OCc1cc(C(=O)N(C)Cc2cccc3cnccc23)no1 the results were Giardia killer inactive, SW480 rerep inactive, RORgamma inh inactive, MCF10A rerep inconclusive, BCR signal inh inactive and Gal4-VP16 FLuc inactive.
For NCCCN(Cc1ccc(Cl)c(Cl)c1)c1ccccn1 the results were Giardia killer inactive.
For COc1ccc(OC)c(-c2cc(-c3cccnc3)nc(N)c2C#N)c1 the results were Giardia killer inactive, SW480 rerep 6.51µM, RORgamma inh inactive, MCF10A rerep 11.6µM, BCR signal inh inconclusive and Gal4-VP16 FLuc inactive.
For CC(=O)N(C)c1ccc(N=NC2C(=O)N(C(N)=S)N=C2C)cc1 (centres undefined) the results were Giardia killer inactive, SW480 rerep inactive, RORgamma inh 1µM, MCF10A rerep inactive, BCR signal inh inactive and Gal4-VP16 FLuc 2µM.
Cc1ccccc1/C=N/NC(=O)c1ccc(-n2cnnn2)cc1 was read as Giardia killer inactive, SW480 rerep inactive, MCF10A rerep inactive and BCR signal inh inconclusive.
CC(C)Oc1cccc(C(=O)NC(=S)Nc2ccc(Cl)c(C(=O)O)c2)c1 was read as Giardia killer inactive, SW480 rerep inactive, RORgamma inh inactive, MCF10A rerep inactive, BCR signal inh inactive and Gal4-VP16 FLuc inconclusive.
Screening COCC(=O)Nc1ccc(Br)cc1C returned Giardia killer inactive, SW480 rerep inactive, RORgamma inh inactive, MCF10A rerep inactive, BCR signal inh inactive and Gal4-VP16 FLuc inactive.
`COc1cc(/C=N/O)ccc1OCc1ccccc1Cl` gave Giardia killer inactive, SW480 rerep inactive, RORgamma inh 1µM, MCF10A rerep inactive, BCR signal inh inconclusive and Gal4-VP16 FLuc 5µM.
`S=C(NCCNC(=S)Nc1ccccc1Cl)Nc1ccccc1Cl` gave Giardia killer inactive, SW480 rerep inactive, RORgamma inh inconclusive, MCF10A rerep inactive, BCR signal inh inactive and Gal4-VP16 FLuc inactive.
For O=C(CSc1nnc(-c2ccccc2)c(-c2ccccc2)n1)NCc1ccco1 the results were Giardia killer inactive, SW480 rerep inactive, RORgamma inh inactive, MCF10A rerep 18µM, BCR signal inh inconclusive and Gal4-VP16 FLuc inactive.
Screening O=C(CSc1nnc(CNC(=O)c2cccc(C(F)(F)F)c2)o1)NC1CCCC1 returned Giardia killer inactive, SW480 rerep inactive, RORgamma inh inactive, MCF10A rerep inactive, BCR signal inh inactive and Gal4-VP16 FLuc inactive.
`Cc1ccc(Cl)cc1-n1ncc2c(NCc3ccc(F)cc3)ncnc21` gave BCR signal inh inactive.
Cc1ccc(-n2ncc3c2CC(C)(C)CC3NC(=O)CCn2cncn2)cc1 (centres undefined) was read as Giardia killer inactive, SW480 rerep inactive, RORgamma inh inactive, MCF10A rerep inactive, BCR signal inh inactive and Gal4-VP16 FLuc inactive.
For Cc1ccc(S(=O)(=O)N2CCCN(C)c3nc4ccccc4nc32)cc1 the results were Giardia killer inactive, SW480 rerep inconclusive, MCF10A rerep 23µM and BCR signal inh inactive.
